The list is not random: actives were taken first. Their share in the collection is about 21%.
AMA1 RON2 block: qHTS for Inhibitors of AMA1-RON; Towards Development of Antimalarial Drug Lead: Primary Screen; Potency, µM (highest dose often 58.2 µM), inactives show at the highest dose activity change, negative = inhibition, hits mostly inhibitors; AID 720542, 2013; AlphaScreen AMA1-biotinylated RON2 peptide binding; hit rate 0.2% among 360,000; Plasmodium falciparum AMA1 (3D7) - RON2 peptide interaction;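 also: potency is read from the fitted curve at half-maximal effect; 0% = vehicle wells and -100% = peptide control; nearly all actives have a fitted effect of over 45% in size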
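AMA1 (3D7) with his tag at 25 nM final met compounds first, then biotinylated RON2 peptide at 25 nM; detection used donor plus acceptor beads, 10 µg/mL apiece, read by AlphaScreen after 30 min at room temperature.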
Pf growth 48h: Primary qHTS for delayed death inhibitors of the malarial parasite plastid, 48 hour incubation | P. falciparum luciferase growth in erythrocytes, 48 h | Potency, µM (top dose mostly 28.7 µM), for inactives: at the highest dose activity change, negative = inhibition, most hits filed as inhibitors | hit rate 5.9% among 310,000; also: potency is read from the fitted curve at half-maximal effect; % is scaled to controls: 0 for no effect and ±100 for the full control effect
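Erythrocytes infected with P. falciparum carrying an integrated firefly luciferase reporter (2% hematocrit, 0.1% parasitemia final) were exposed to compounds in RPMI 1640 with 0.5% Albumax at 37 C, 5% CO2. Growth inhibition was scored as reduced luminescence.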
HCV inh: qHTS Assay for Inhibitors of Hepatitis C Virus (HCV) | Potency, µM (series often up to 41.8 µM), inactives show at the highest dose activity change, negative = inhibition, usual class: inhibitors | hit rate 3.4% among 340,000 | Huh7.5.1 HCVcc-Cre infection, luciferase reporter, 44 h; also: potency is read from the fitted curve at half-maximal effect; % is scaled to controls: 0 for no effect and ±100 for the full control effect
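Infectious HCV cell culture screen: compound-treated cells (1,000/well, pre-plated 4 h) are infected with HCVcc-Cre at roughly 0.5 moi and grown 44 h. Infection is quantified by luciferase signal after 15 min substrate incubation at room temperature.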
Pf growth 96h: Primary qHTS for delayed death inhibitors of the malarial parasite plastid, 96 hour incubation; P. falciparum luciferase reporter growth, 96 h; Potency, µM (highest dose often 28.7 µM), without a hit: at the highest dose activity change, negative = inhibition, usual class: inhibitors; hit rate 6.9% among 320,000; AID 504834, 2011; also: potency is read from the fitted curve at half-maximal effect; % is scaled to controls: 0 for no effect and ±100 for the full control effect
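P. falciparum expressing integrated firefly luciferase, in erythrocytes at 2% hematocrit, 0.05% parasitemia, incubated with compounds 96 h at 37 C, 5% CO2. Growth inhibition read as loss of luminescence; two-generation exposure targets delayed-death apicoplast inhibitors.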
CHX counter: Cycloheximide Counterscreen for Small Molecule Inhibitors of Shiga Toxin; max response, %; cell reporter, cycloheximide protein synthesis inhibition counterscreen; hit rate 12% among 300,000; AID 2314, 2010; in the data active = max response mostly above about 13%, no sharp cut-off; inactive = mostly below about 14%; also: read at 38.3 µM for the half of the compounds with a filed dose; 0% is about no effect
Shiga toxin inh: A qHTS for Small Molecule Inhibitors of Shiga Toxin | AID 2315, 2010 | inhibition, % at 38.7 µM | Vero cells, Shiga toxin protein synthesis inhibition reporter | hit rate 9.2% among 290,000; in the data active = inhibition mostly above about 28%, no sharp cut-off; inactive = mostly below about 43%; also: 0% is about no effect
* marks the source's active call; other numbers are inactive results; i = inactive; ? = inconclusive; / = no result given; [ ] = remark or other dose. Unless noted, calls follow the shape of the dose curve; as a rule, active = well fitted curve in the direction sought with a large enough effect; inconclusive = small, poorly fitted or top-dose-only effect, or another doubt; inactive = no such curve, though single readings can be large; an effect the other way counts as inactive or inconclusive.

SMILES	AMA1 RON2 block	Pf growth 48h	HCV inh	Pf growth 96h	CHX counter	Shiga toxin inh
COc1ccccc1Nc1nc(-c2sc(NC(=O)CC(C)C)nc2C)cs1	39%	?	?	1.9µM*	4	16
Cc1ccc(S(=O)(=O)Cc2csc(N)n2)cc1	18%	9%	2%	14%	-4	-22
CCCn1c(SCC(=O)NC2CCCCC2)nnc1C1CC1	-1%	6%	1%	-4%	-1	12
Cn1c(C(=O)NC2CCCCC2)cc2c(=O)n(C)c3ccccc3c21	-9%	/	?	10µM*	-6	-16
O=C(COC(=O)c1ccc(F)c([N+](=O)[O-])c1)NC(=O)NCc1ccccc1	22%[11.6 µM]	/	?	/	/	/
N#CC1=C(N)Oc2cc(N)ccc2C1c1ccc(F)cc1 (stereo not given)	-5%	6%	?	/	-2	-17
CCOC(=O)[C@H]1[C@H]2COc3cc(OC)ccc3[C@@H]2N2C(=O)CN(C)C(=O)[C@@]12C	6%	/	14%	/	/	/
C/C(CC(=O)NC12CC3CC(CC(C3)C1)C2)=N\NC(=O)Cc1cccs1	21%	12%	-9%	?	12	13
CCCCCc1c(C)nc(N2CCc3ccccc3C2)[nH]c1=O	-7%	-12%	5%	134%	-1	-11
COc1ccc(-c2c(C)nn3c(N)c(C#N)cnc23)cc1OC	18%	0.41µM*	?	0.33µM*	15	-5
O=C(NCc1ccccc1Cl)c1ccc2sc([C@H]3C[C@H](O)[C@@H](CO)O3)nc2c1	25%	/	/	/	/	/
CCCCCCC(=O)N1C/C=C\C(c2ccc(OC)cc2)N(Cc2ccc(F)cc2)C(=O)[C@H]1Cc1ccccc1 (stereo not given in full)	-2%	9.3µM*	-20%[8.37 µM]	7.4µM*	-5	-6
CC(=O)Nc1ccc(CN2C(=O)C(CCc3ccccc3)ON=C2c2cnccn2)cc1 (stereo not given)	6%	/	/	/	/	/
COc1ccccc1OCC(=O)Nc1cc(S(=O)(=O)N2CCOCC2)ccc1N1CCCCC1	-9%	/	13µM*	/	/	/
CCOc1ccc2nc(NC(=O)Nc3ccccc3)sc2c1	-2%	/	?	-1%	22*	89
CCOc1ccc2nc(SCC(=O)Nc3cc4c(cc3C(C)=O)OCO4)[nH]c2c1	-15%	-17%	?	13µM*	-1	-7
O=C(NCCCN1CCCC1=O)Nc1ccccc1F	-9%	42%	15%	11%	19*	37*
COc1ccc(OC)c(CN2C(=O)CN(S(C)(=O)=O)CC2(C)C(=O)Nc2c(C)cccc2C)c1 (stereo not given)	0%	/	/	/	/	/
COc1ccc(CNC(=O)C[C@H]2C[C@H](C(=O)N(C(C)C)C(C)C)[C@@]3(C)c4[nH]c5ccc(Cl)cc5c4CCN3C2=O)cc1OC	-15%	/	13µM*	/	/	/
COc1ccc(NC(=O)c2cc([N+](=O)[O-])ccc2N2CCCC2)cc1S(N)(=O)=O	10%	-7%	-15%	6%	/	/
Cc1ccc(Cl)cc1NC(=O)c1cc2ccccc2cc1O	-1%	0.93µM*	?	0.29µM*	9	19
COc1ccc(C(=O)Nc2ccc(N3CCN(C(=O)c4cccs4)CC3)cc2)cc1Br	-6%	?	-18%	9.3µM*	9	-2
COc1ccc(N(CC(=O)Nc2ccc(F)cc2)S(=O)(=O)c2ccccc2[N+](=O)[O-])c(OC)c1	-6%	?	-15%	8%	-1	-14
CCOc1ccc(C(=S)NC2CCCCC2)cc1OCC	-1%	-18%	-24%	?	6	-2
N#C/C(C(=O)N1CCCCC1)=C1\Nc2ccccc2S1	24%	74%	-7%	-1%	37*	58*
SMILES	AMA1 RON2 block	Pf growth 48h	HCV inh	Pf growth 96h	CHX counter	Shiga toxin inh
Cc1ccc(OCC(=O)O/N=C(\N)c2ccncc2)cc1C	10%	57%	-25%	-14%	29*	54*
CC(NC(=O)CN1C(=O)c2ccccc2C1=O)c1ccccc1 (stereo not given)	11%	-27%[0.00184 µM]	10%	?	1	-4
C#CC[N+](C)(C)C(C#Cc1ccccc1)CC=C (stereo not given)	5%	9.3µM*	20%	5.9µM*	-4	-12
Cc1cccc(-c2nc3ccc(C(=O)N4CCC5(CC4)OCCO5)cc3nc2-c2cccc(C)c2)c1	-6%	10µM*	?	?	3	-2
C/C=C/c1ccc(OCCOc2cccc3cccnc23)c(OC)c1	-27%	39%	?	5%	22*	36
CCCN1CCN(C(=O)c2cc(COc3ccc(F)c(F)c3)on2)CC1	-11%	20%	-6%	0%	29*	40*
O=C1CNC(=O)/C1=C\N1CCN(C(c2ccccc2)c2ccccc2)CC1	-2%	-19%	?	3.3µM*	2	-8
CCOC(=O)N1CCN(C(=O)c2[nH]c(C(F)(F)F)nc2-c2ccccc2)CC1	19%	/	/	/	/	/
O=C(NCCSSCCNC(=O)c1ccccc1)c1ccccc1	-14%	/	?	/	/	/
CCc1nc2ccc(C(=O)NCCCN3CCN(c4ccccc4F)CC3)cc2nc1CC	-1%	?	4.5µM*	?	-3	-10
COc1ccccc1CNC(=O)c1ccc(OC(C)C)cc1	-15%	15%	-17%	15%[5.75 µM]	15*	56*
CCc1nc(SCC(=O)c2ccccc2)c2c(=O)n(C)c(=O)n(C)c2n1	-10%	59%	13µM*	?	-4	-10
CC(OC(=O)CCCC(=O)Nc1ccc(F)cc1)C(=O)c1ccccc1 (stereo not given)	5%	?	9%	15%	-8	-10
COc1ccc(CNC(=O)C[C@H]2C[C@H](C(=O)N(C(C)C)C(C)C)[C@@]3(C)c4[nH]c5cc(-c6ccco6)ccc5c4CCN3C2=O)cc1OC	-29%	/	?	/	/	/
CC(=O)Nc1nc2n(n1)C(c1ccc(F)cc1)C=C(c1ccccc1)N2 (stereo not given)	39%	?	26%	45%	9	-14
CCN1CCCC1CNC(=O)c1ccc2c(c1)N(Cc1ccccc1F)C(=O)c1ccccc1S2(=O)=O (stereo not given)	1%	9.3µM*	10µM*	11%	-4	-7
CC1(C)Cc2c(C#N)c(NC3CCCCC3)nc(-c3ccco3)c2CO1	/	5.9µM*	-23%	9.3µM*	2	5
Cc1cc(NC(=O)CSC2=NS(=O)(=O)c3cc(F)ccc3N2)no1	3%	-6%	18%	11%	/	/
O=C(NC1CC1)c1cc2c(s1)-c1ccccc1OC2	3%	/	11µM*	13µM*	77*	104*
CCn1cc(C(=O)NCC(OC)OC)c(=O)c2cc(S(=O)(=O)N3CCC(C)CC3)ccc21	-3%	-2%	-3%	?	9	-7
NC(=O)CSCc1nc2ccccc2s1	-6%	/	9%	-17%	84*	42
COc1ccc(-c2cc(C(=O)Nc3ccc(O)cc3)c3ccccc3n2)cc1OC	-17%	6.6µM*	?	?	28*	62*
CC1(C(=O)NS(=O)(=O)c2cccc(C#N)c2)CCN1C(=O)CC1CCCCC1 (stereo not given)	2%	/	/	/	/	/
CN(C)c1ccc(/C=C/C(=O)c2cccnc2)cc1	29%	11%	-4%	32%	42*	72*

Screening data (PubChem)
